# Results filed as inconclusive are left out. Active and inactive are the calls of the source. Rule for the calls: active = hit-call score of the fitted dose curve at least 0.9, where 1 is the maximum; inconclusive = response in the unintended direction; inactive = score below 0.9.
# Molecular target: Androgen receptor (Homo sapiens) (UniProt P10275)
# Test: ATG_AR_TRANS: Attagene TRANS-FACTORIAL HepG2 Assay for human Androgen Receptor (AR) (AID 2282973)
# Details: HepG2 Attagene TRANS-FACTORIAL AR reporter transcription
# In short: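 Transfected HepG2, 24 h treatment, chimeric NR-Gal4 driving GAL4-UAS reporters. mRNA induction by RT-PCR/capillary electrophoresis fluorescence; DMSO as negative control and baseline.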
# Androgen receptor (Homo sapiens), sequence (P10275 whole entry, looked up): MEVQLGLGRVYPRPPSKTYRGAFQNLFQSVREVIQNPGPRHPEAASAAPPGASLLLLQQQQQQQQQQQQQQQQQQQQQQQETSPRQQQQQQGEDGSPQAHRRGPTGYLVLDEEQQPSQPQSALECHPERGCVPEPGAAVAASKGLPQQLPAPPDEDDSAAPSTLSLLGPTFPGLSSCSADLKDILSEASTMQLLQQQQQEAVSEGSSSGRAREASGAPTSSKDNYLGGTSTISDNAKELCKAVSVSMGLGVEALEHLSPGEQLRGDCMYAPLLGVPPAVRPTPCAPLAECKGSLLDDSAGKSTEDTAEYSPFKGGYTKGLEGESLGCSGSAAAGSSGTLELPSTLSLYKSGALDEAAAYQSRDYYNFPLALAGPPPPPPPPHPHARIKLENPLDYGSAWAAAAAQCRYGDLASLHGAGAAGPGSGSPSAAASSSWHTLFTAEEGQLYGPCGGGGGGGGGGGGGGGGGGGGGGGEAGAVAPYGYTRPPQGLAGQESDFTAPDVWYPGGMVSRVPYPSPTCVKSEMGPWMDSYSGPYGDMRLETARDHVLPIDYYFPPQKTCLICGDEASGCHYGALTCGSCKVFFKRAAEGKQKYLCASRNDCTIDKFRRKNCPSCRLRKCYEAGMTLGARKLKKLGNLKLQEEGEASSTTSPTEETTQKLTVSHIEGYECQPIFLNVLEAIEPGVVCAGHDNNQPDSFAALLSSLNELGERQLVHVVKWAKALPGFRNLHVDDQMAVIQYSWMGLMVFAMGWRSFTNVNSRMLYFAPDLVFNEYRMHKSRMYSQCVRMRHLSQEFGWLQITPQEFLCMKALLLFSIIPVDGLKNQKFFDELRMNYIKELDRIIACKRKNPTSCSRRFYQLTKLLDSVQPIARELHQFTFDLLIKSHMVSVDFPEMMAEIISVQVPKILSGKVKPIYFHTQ
SMILES,outcome,AC50
CC1(C)[C@H](C=C(Cl)Cl)[C@H]1C(=O)OCc1cccc(Oc2ccccc2)c1,inactive,–
O=C1OC(=O)c2cc(Oc3ccc4c(c3)C(=O)OC4=O)ccc21,inactive,–
COc1cc(C(C)C)ccc1C,inactive,–
CC(CC(C)(C)C)CC(C)(C)CC(C)(C)C (centres undefined),inactive,–
CCCCCCCCCCCCCCCCCC[N+](C)(C)C,–,14.5 µM (active)
OCc1ccccc1,inactive,–
CC(C)CCCCCCc1ccc(OCCOCCO)cc1,inactive,–
CO[Si](CCCNCCN)(OC)OC,inactive,–
CC(C)c1ccc2cc(C(C)C)ccc2c1,inactive,–
CCC1(C)C(=O)N(Cl)C(=O)N1Cl (centres undefined),inactive,–
C=CCc1cc(S(=O)(=O)c2ccc(O)c(CC=C)c2)ccc1O,inactive,–
O=C1CCCCC1,inactive,–
O=C(Cl)C(F)(F)C(F)(F)C(F)(F)C(F)(F)C(F)(F)C(F)(F)F,inactive,–
CCCC(=O)OCC(COC(=O)CCC)OC(=O)CCC,inactive,–
C=C(C)[C@@H]1CCC2=CCC[C@@H](C)[C@]2(C)C1,inactive,–
C=CC/C=C/C/C=C/C/C=C/C,inactive,–
C=C(C)C(=O)OCC(F)(F)C(F)(F)C(F)(F)C(F)F,inactive,–
O=C(F)C(F)(F)C(F)(F)C(F)(F)C(F)F,inactive,–
CC1=CCC2C(C1)C2(C)C (centres undefined),inactive,–
O=[N+]([O-])c1cc(C(F)(F)F)ccc1Cl,inactive,–
CN(Cc1cnc2nc(N)nc(N)c2n1)c1ccc(C(=O)N[C@@H](CCC(=O)O)C(=O)O)cc1,inactive,–
CCC(CC)CO,inactive,–
COCC(C)N (centres undefined),inactive,–
CCCCCCOC(=O)C(C)CC (centres undefined),inactive,–

# — PubChem BioAssay (EPA / NIEHS)
